# Measurements from PubChem BioAssay.
# The source made the active and inactive calls.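 The calls were made as follows, unless noted: active = visually confirmed hit in the image check and inhibition above 20%; inconclusive = visually confirmed hit but inhibition not above 20%; inactive = no visual hit in the image check.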
# Columns and labels:
# [1] = inhibitors of TNFa-induced NFkB p65 translocation, primary screen, imaging, HUVEC, MLSMR starter and 10KST1 sets (AID 438;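 active = inhibition above 20% together with a positive visual image hit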;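 also: compound added about 3h40 before a 20 min TNFalpha stimulation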;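 as to inhibition: signal is the nuclear over cytoplasmic p65 intensity ratio per well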); details: HUVEC TNFa-induced p65 nuclear translocation; cell count: measured here: nuclei count (cytotoxicity indicator), at 2.08 µM; inhibition: at 2 µM, stronger effect = higher value, 0% TNFa-plus-vehicle, 100% no-TNFa wells
# [2] = reduction of polyQ htt aggregates in cells – imaging, exon1htt(103Q)mCFP cells, high-content imaging, primary screen (AID 483;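 active = visual image review flags a hit and inhibition of aggregation exceeds 20%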;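 also: compound exposure lasted 3 days before fixation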;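 as to nuclei count: percent of the per-plate median nuclei count of sample wells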); details: exon1htt(103Q)mCFP cell line, aggregate imaging, at 2 µM; inhibition of aggregation: stronger effect = higher value; nuclei count: measured here: cell count, toxicity
# [3] = endothelial E-selectin expression blockers – imaging, HUVEC, immunofluorescence, MLSMR starter and 10KST1 sets, primary screen (AID 487); details: HUVEC TNFalpha-induced E-selectin immunofluorescence imaging, at 2 µM; inhibition: stronger effect = higher value; nuclei count: measured here: cell number, toxicity;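 as to inhibition: signal is fraction of cell area covered by stained E-selectin grains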;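 as to nuclei count: 100% = median nuclei count of all wells on the same plate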
# [4] = target: Voltage-gated potassium channel subunit beta-2 (Rattus norvegicus) (UniProt P62483); assay: inhibitors of rat Kvbeta2 reductase activity – biochemical, NADPH fluorescence, primary screen (AID 622;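 active = fluorescence slope higher than the sample average by over 3 SD, cut at about -0.22 in these data, passing the limit was not always enough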;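 also: slope of raw intensity against log time taken from 70 to 1610 s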); details: recombinant KvBeta, 4-cyanobenzaldehyde reduction, at 10 µM, stronger effect = higher value
# [5] = target: Voltage-gated potassium channel subunit beta-2 (Rattus norvegicus) (UniProt P62483); assay: enhancers of rat Kvbeta2 NADPH turnover – biochemical, NADPH fluorescence, primary screen (AID 623;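 active = NADPH fluorescence slope more negative than the mean of all samples by about 3 SD, 99.7% confidence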;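 also: fluorescence intensity change per second fitted from 20 to 320 s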); details: Recombinant KvBeta, NADPH fluorescence decrease slope, 10 min; at 10 µM; stronger effect = lower value
# [6] = target: Alpha-2C adrenergic receptor (Homo sapiens) (UniProt P18825); assay: compounds altering alpha2C-coupled GIRK flux – cell-based, HEK293 alpha2C/GIRK1/2, thallium flux, primary screen (AID 624;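 active = fluorescence slope after compound addition differing from the mean of all screened samples at 99.7% confidence, in either direction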;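 also: slope of fluorescence ratio to pre-addition baseline per second over 15 to 24 s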); details: thallium flux BTC fluorescence, at 10 µM, actives lie on both sides
# [7] = blockers of RIG-like receptor reporter activation – cell-based, Sendai virus stimulus, luciferase, 10K MLSCN set, TLR/RLR signaling modifier project, primary screen (AID 602276;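 active = inhibition at or above 50% at 10 µM; inactive = inhibition below 50%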;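 also: firefly luciferase from ISG56 promoter only with Renilla not read in this screen; 0% = Sendai virus plus DMSO and 100% = medium plus DMSO without virus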); details: HEK293 RL24 IRF3 luciferase reporter, at 10 µM, stronger effect = higher value
# [8] = TLR3 IRF3 reporter activation blockers – cell-based, poly I:C stimulus, luciferase, 10K MLSCN set, primary screen (AID 602277;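 active = inhibition of the reporter signal at or above 50%; inactive = inhibition below 50%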); details: HEK293-TLR3 RL24 IRF3 luciferase reporter, at 10 µM, stronger effect = higher value
# Sequence of Voltage-gated potassium channel subunit beta-2 (Rattus norvegicus) (P62483 whole entry, looked up): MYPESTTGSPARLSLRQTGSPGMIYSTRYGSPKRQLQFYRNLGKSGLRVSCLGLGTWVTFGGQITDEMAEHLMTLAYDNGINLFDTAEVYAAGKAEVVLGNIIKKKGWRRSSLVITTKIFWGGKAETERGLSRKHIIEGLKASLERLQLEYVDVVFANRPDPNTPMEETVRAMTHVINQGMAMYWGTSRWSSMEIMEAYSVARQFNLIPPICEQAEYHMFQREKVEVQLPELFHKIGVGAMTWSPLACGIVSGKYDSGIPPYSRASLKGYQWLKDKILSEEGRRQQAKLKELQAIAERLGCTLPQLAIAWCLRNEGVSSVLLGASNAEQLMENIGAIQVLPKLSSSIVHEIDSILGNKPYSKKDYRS
# Sequence of Alpha-2C adrenergic receptor (Homo sapiens) (P18825 whole entry, looked up): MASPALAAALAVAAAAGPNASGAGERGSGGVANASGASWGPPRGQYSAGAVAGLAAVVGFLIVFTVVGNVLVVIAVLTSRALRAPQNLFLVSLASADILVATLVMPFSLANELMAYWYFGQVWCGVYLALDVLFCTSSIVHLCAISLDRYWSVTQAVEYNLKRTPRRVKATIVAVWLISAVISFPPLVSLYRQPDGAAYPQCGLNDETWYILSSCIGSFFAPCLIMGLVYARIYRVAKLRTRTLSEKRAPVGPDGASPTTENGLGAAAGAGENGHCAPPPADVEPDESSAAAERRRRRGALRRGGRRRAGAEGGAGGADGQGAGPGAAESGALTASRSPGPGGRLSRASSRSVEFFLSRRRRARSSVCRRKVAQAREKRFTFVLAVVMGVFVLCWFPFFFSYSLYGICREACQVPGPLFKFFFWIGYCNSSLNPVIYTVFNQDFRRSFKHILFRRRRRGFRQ
Structure (SMILES),cell count [1],inhibition [1],inhibition of aggregation [2],nuclei count [2],inhibition [3],nuclei count [3],fluorescence slope [4],NADPH fluorescence slope [5],slope [6],inhibition [7],inhibition [8]
Cc1nc2oc3c(NCc4ccccn4)ncnc3c2c2c1COC(C)(C)C2,366,-2.9% (inactive),2.7% (inactive),78.1%,-75.4% (inactive),117%,-0.431 (inactive),-4.2e-06 (inactive),0.00661 (inactive),9.92% (inactive),12.7% (inactive)
Cc1ccc2c(c1)NC(=O)C(CC(=O)NCCCN1CCN(c3cc(Cl)ccc3C)CC1)O2 (stereo not drawn),640,4.1% (inactive),-19% (inactive),82.6%,8.8% (inactive),123%,-0.55 (inactive),3.4e-05 (inactive),0.00483 (inactive),-15.5% (inactive),-8.91% (inactive)
CC(=O)Nc1ccccc1-c1nc2ccc(C(=O)N3CCN(c4ccccc4)CC3)cc2[nH]c1=O,617,14.7% (inactive),-6.6% (inactive),96.8%,-3.1% (inactive),110%,-0.489 (inactive),-4.7e-05 (inactive),0.00656 (inactive),5.92% (inactive),-0.673% (inactive)
O=C(Nc1ccc(S(=O)(=O)N2CCc3ccccc32)cc1)c1ccc2c(c1)OCO2,307,-10% (inactive),14.7% (inactive),95.5%,5.1% (inactive),83.2%,-0.603 (inactive),-1.6e-05 (inactive),0.0108 (inactive),-3.74% (inactive),-67.6% (inactive)
O=C(CN(CC1CCCO1)C(=O)CCC(=O)Nc1ccccn1)NCC1CCCO1 (stereo not drawn),634,-1.6% (inactive),-13.7% (inactive),122%,-8.5% (inactive),122%,-0.421 (inactive),-3e-05 (inactive),0.00568 (inactive),13.4% (inactive),15.3% (inactive)
CC1CCCN(c2ccc(C(=O)NCc3cccs3)cn2)C1 (stereo not drawn),632,-14.3% (inactive),-22.9% (inactive),112%,-67.5% (inactive),139%,-0.614 (inactive),-6.9e-06 (inactive),0.00612 (inactive),-37.8% (inactive),-71.3% (inactive)
COC(=O)CCC(NC(=O)c1cc(-c2ccc3c(c2)OCCO3)oc1C)C(=O)OC (stereo not drawn),320,20% (active),0.3% (inactive),104%,13.3% (inactive),104%,-0.48 (inactive),-3e-05 (inactive),0.00476 (inactive),-2.55% (inactive),-6.77% (inactive)
Cn1cnc2c(N3CCCCC3)nccc21,720,-31% (inactive),0.5% (inactive),97.8%,-88.5% (inactive),122%,-0.417 (inactive),-0.000121 (inactive),0.00681 (inactive),7.97% (inactive),22.8% (inactive)
Cc1cc(C)n(CC(=O)NC2CCCCC2)n1,406,-0.6% (inactive),-4.9% (inactive),105%,-225% (inactive),114%,-0.468 (inactive),-1.5e-06 (inactive),0.00622 (inactive),14.7% (inactive),18% (inactive)
CCOC(=O)C1CCN(C(=O)CN(c2ccc(Cl)c(C(F)(F)F)c2)S(C)(=O)=O)CC1,648,-23.5% (inactive),-18.2% (inactive),107%,8.7% (inactive),52.3%,-0.453 (inactive),-1.4e-05 (inactive),0.0048 (inactive),11.7% (inactive),16.6% (inactive)
Cc1sc2nc(SCC(=O)NCCO)n(C)c(=O)c2c1C,368,4.3% (inactive),12.1% (inactive),109%,4.8% (inactive),112%,-0.343 (inactive),-5.2e-05 (inactive),0.00646 (inactive),5.26% (inactive),26% (inactive)
CC(C)(C)c1cc(NS(=O)(=O)c2ccc3c(c2)OCCO3)on1,574,-2.4% (inactive),5.3% (inactive),104%,-81.6% (inactive),167%,-0.586 (inactive),-2.5e-06 (inactive),0.0066 (inactive),11.1% (inactive),20.1% (inactive)
CCOc1ccc2nc(N3CCC(C(=O)N4CCN(C5CCCCC5)CC4)CC3)sc2c1,594,-0.8% (inactive),-15.4% (inactive),103%,-54% (inactive),107%,-0.553 (inactive),6.2e-06 (inactive),0.00601 (inactive),-54.1% (inactive),-73.6% (inactive)
Cc1ccccc1-c1nc(CN2CCC(C(=O)N3CCC(C(N)=O)CC3)CC2)c(C)o1,576,6.1% (inactive),1.2% (inactive),87.6%,7.6% (inactive),87.8%,-0.548 (inactive),-3.8e-05 (inactive),0.00557 (inactive),7.94% (inactive),40.4% (inactive)
O=C(O)CCC1(C(=O)O)OCCc2ccccc21 (stereo not drawn),470,2.9% (inactive),-4.2% (inactive),99.2%,-99.4% (inactive),118%,-0.599 (inactive),-3.7e-05 (inactive),0.00588 (inactive),8.34% (inactive),17.4% (inactive)
C=CCOC(=O)C1=C(C)NC(=O)NC1c1cn(-c2ccccc2)nc1-c1cccs1 (stereo not drawn),663,-18.8% (inactive),13.7% (inactive),87.3%,-7.6% (inactive),110%,-0.332 (inactive),-5.4e-05 (inactive),0.00533 (inactive),14.3% (inactive),14.3% (inactive)
COC(=O)Cn1ncc2c(C)n(Cc3ccccc3)c(C)c2c1=O,732,-5.2% (inactive),15.7% (inactive),88.1%,-72.2% (inactive),122%,-0.563 (inactive),-2.4e-05 (inactive),0.00743 (inactive),-29.4% (inactive),-89.1% (inactive)
CCc1nnc(NC(=O)CSc2nnc(-c3ccoc3C)n2CC(C)C)s1,714,3.2% (inactive),-3.8% (inactive),110%,15.4% (inactive),91%,-0.367 (inactive),4.9e-06 (inactive),0.0051 (inactive),16.7% (inactive),15.3% (inactive)
CC(C)CN(CC(C)C)C(=O)C12CCC(C)(C(=O)C1)C2(C)C (stereo not drawn),720,-10.4% (inactive),13.7% (inactive),99.8%,-45.3% (inactive),115%,-0.452 (inactive),0.000106 (inactive),0.00697 (inactive),-21.4% (inactive),-2.9% (inactive)
CC1CCc2c(sc3c2C2=NS(=O)(=O)CCN2C=N3)C1 (stereo not drawn),188,2.9% (inactive),2.7% (inactive),87.1%,-5.5% (inactive),108%,-0.582 (inactive),-6.8e-05 (inactive),0.00732 (inactive),11.9% (inactive),33.3% (inactive)
O=C(Nc1ccc(N2C(=O)C3C4C=CC(C4)C3C2=O)cc1)Nc1cccnc1 (stereo not drawn),426,0% (inactive),-7.7% (inactive),104%,-33.4% (inactive),112%,-0.334 (inactive),-2.1e-05 (inactive),0.00357 (inactive),7.37% (inactive),3.82% (inactive)
Cn1c(=O)c2c(nc(CN3CCN(c4ccccc4F)CC3)n2CCN2CCOCC2)n(C)c1=O,317,-6.9% (inactive),13.3% (inactive),114%,-26.9% (inactive),107%,-0.288 (inactive),-2.7e-05 (inactive),0.00647 (inactive),17.6% (inactive),17.1% (inactive)
CC1(C)CC(=O)C(C=Nc2ccncc2)=C(O)C1,463,4.9% (inactive),3.3% (inactive),103%,-42.3% (inactive),120%,-0.607 (inactive),5e-06 (inactive),0.00629 (inactive),-2.33% (inactive),10.3% (inactive)
O=C(NCc1ccco1)C1CCN(c2ccc(N3CCOCC3)nn2)CC1,633,1.6% (inactive),4.1% (inactive),92.4%,-70.8% (inactive),110%,-0.387 (inactive),8e-06 (inactive),0.00458 (inactive),-14.1% (inactive),-20.9% (inactive)
COc1ccc(-c2nnc(SC(C)C(=O)Nc3nccs3)n2-c2ccccc2)cc1OC (stereo not drawn),548,-8% (inactive),2.8% (inactive),82.2%,-36.4% (inactive),93.8%,-0.496 (inactive),2.4e-05 (inactive),0.0047 (inactive),-14.8% (inactive),-2.92% (inactive)
Cc1nc(C)c2c(c1C(F)(F)F)-c1ccccc1C2(F)F,397,3.9% (inactive),-0.1% (inactive),108%,-30.7% (inactive),107%,-0.454 (inactive),-8.2e-06 (inactive),0.00655 (inactive),-9.52% (inactive),98.9% (active)
O=C(CSc1nnc(-c2ccccc2)o1)NC1CCCCC1,355,0% (inactive),8% (inactive),109%,-10.5% (inactive),103%,-0.55 (inactive),2e-05 (inactive),0.0067 (inactive),5.13% (inactive),0.841% (inactive)
COc1ccc(CCNC(=O)CN(c2ccccc2OC)S(C)(=O)=O)cc1,723,-3.4% (inactive),33.6% (inactive),87.7%,-41.9% (inactive),98.4%,-0.427 (inactive),-0.000127 (inactive),0.00571 (inactive),15.7% (inactive),27.5% (inactive)
